Measured values published in PubChem BioAssay (NCATS).
“And” between values parts separate entries of the source, which are not always exact repeats. Identical values can stand only once. Records with an inconclusive call do not appear. The source made the active and inactive calls. Unless noted, calls follow the shape of the dose curve; as a rule, active = well fitted curve in the direction sought with a large enough effect; inconclusive = small, poorly fitted or top-dose-only effect, or another doubt; inactive = no such curve, though single readings can be large; an effect the other way counts as inactive or inconclusive.

Legend:
[1] = MultiTox-Fluor Cytotoxicity Assay - LYMP1-001 - Dead Cells (AID 946);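 also: 0% = DMSO and 100% = tetraoctylammonium bromide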
In short: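 LYMP1-001 lymphoblastoid cells (2500/well) treated 16 h at 37 C. Dead-cell protease cleavage of bis-AAF-R110 read at Ex/Em 485/520. Normalized to DMSO and 15 uM tetraoctylammonium bromide; AC50 from Hill fits.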

[2] = MultiTox-Fluor Cytotoxicity Assay - LYMP1-001 - Live Cells (AID 947);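 also: 0% = DMSO only and full inhibition = tetraoctylammonium bromide control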
[3] = Cell Viability - LYMP1-002 - Assay at 16 hr (AID 948);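 also: 0% = DMSO alone and full effect = 92 µM tetraoctylammonium bromide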
In short: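 Human lymphoblastoid cells (LYMP1-002), 2500/well, were preincubated 5 hr at 37 C, then exposed to compounds for 16 hr at 37 C in complete medium. Cellular ATP was read by CellTiter-Glo luminescence after 30 min at room temperature; AC50 from Hill fits.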

[4] = MultiTox-Fluor Cytotoxicity Assay - LYMP1-003 - Live Cells (AID 962);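 also: 0% = DMSO only and full loss = 92 µM tetraoctylammonium bromide; cytotoxic hits lower the live-cell protease signal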
In short: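 LYMP1-003 lymphoblastoid cells, 2500/well in complete medium, treated 16 h at 37 C; live-cell protease cleavage of GF-AFC read by fluorescence (Ex/Em 405/510) after 60 min reagent; AC50 from Hill fits of concentration-response.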

[5] = Cell Viability - LYMP1-003 - Assay at 24 hr (AID 963);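 also: plate controls were DMSO only for no effect and tetraoctylammonium bromide positive control for full effect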
In short: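 Human lymphoblastoid LYMP1-003 cells, 2500/well, treated 24 h at 37 C in complete medium. Viability read as intracellular ATP by CellTiter-Glo luminescence after 30 min at room temperature; AC50 from Hill-equation fits of qHTS concentration-response.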

[6] = Cell Viability - LYMP2-003 (AID 965);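 also: cells exposed to compounds for 24 h before reading; 0% = DMSO only and full effect = 92 µM tetraoctylammonium bromide; nearly all actives have a fitted effect of over 50% in size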
In short: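 Human lymphoblastoid cells (2500/well) were pre-incubated 5 hr at 37 C, then exposed to compounds over a concentration range for 24 hr at 37 C. Intracellular ATP was read by CellTiter-Glo luminescence; AC50 came from Hill-equation fits.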

[7] = Cell Viability - LYMP2-004 (AID 966);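 also: plate controls were DMSO only for no effect and tetraoctylammonium bromide control for full effect; nearly all actives have a fitted effect of over 65% in size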
In short: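 Lymphoblastoid LYMP2-004 cells, 2500 per well, were preincubated for 5 hr and then treated with compound for 24 h at 37 C in complete medium. Viability was read as cellular ATP by CellTiter-Glo luminescence, and AC50 values were taken from Hill fits to concentration-response data.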

[8] = Cell Viability - LYMP2-009 (AID 968);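 also: series mostly up to about 92 µM; 0% = DMSO alone and the full-kill end = tetraoctylammonium bromide at 92 µM; nearly all actives have a fitted effect of over 55% in size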
[9] = Cell Viability - LYMP2-011 (AID 969);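 also: 0% = DMSO only and full inhibition = 92 µM tetraoctylammonium bromide; nearly all actives have a fitted effect of over 60% in size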
In short: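 2500 cells/well in complete medium, compound-treated 24 h at 37 C. Viability read as intracellular ATP by CellTiter-Glo luminescence after 30 min at room temperature. AC50 from Hill fits of qHTS concentration-response data.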

[10] = Cell Viability - LYMP2-013 (AID 970);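 also: series mostly up to about 92 µM; 0% = DMSO only and full inhibition = tetraoctylammonium bromide control; nearly all actives have a fitted effect of over 55% in size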
In short: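 Human lymphoblastoid LYMP2-013 cells, 2500/well, treated 24 h at 37 C in complete medium; viability as intracellular ATP by CellTiter-Glo luminescence after 30 min. AC50 from Hill fits of qHTS concentration-response.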

[11] = Cell Viability - LYMP2-015 (AID 971);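 also: 0% = DMSO only and full effect = 92 µM tetraoctylammonium bromide; nearly all actives have a fitted effect of over 55% in size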
In short: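 LYMP2-015 human lymphoblastoid cells (2500/well) in complete medium, compound-treated 24 h at 37 C; viability read as cellular ATP by CellTiter-Glo luminescence after 30 min at room temperature. AC50 from Hill-equation fits of qHTS concentration-response data.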

[12] = Cell Viability - LYMP2-017 (AID 972); also: series mostly up to about 92 µM; % is scaled to controls: 0 for no effect and ±100 for the full control effect; nearly all actives have a fitted effect of over 55% in size
In short: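 LYMP2-017 human lymphoblastoid cells (2500/well) settled 5 hr at 37 C, then exposed to compound 24 hr at 37 C in complete medium. Viability taken as intracellular ATP by CellTiter-Glo luminescence after 30 min at RT; AC50 from Hill fits.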

[13] = Cell Viability - LYMP2-019 (AID 973)
In short: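 Human lymphoblastoid LYMP2-019 cells (2500/well) preincubated 5 h at 37 C, then treated 24 h at 37 C in complete medium. Viability by CellTiter-Glo ATP luminescence after 30 min at room temperature; AC50 from Hill fits.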

[14] = Cell Viability - LYMP2-021 (AID 974)
In short: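 Human lymphoblastoid LYMP2-021 cells, 2500/well in complete medium, treated 24 hours at 37 C. Intracellular ATP by CellTiter-Glo luminescence (30 min, RT); AC50 from Hill fits of concentration-response.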

[15] = Cell Viability - LYMP2-023 (AID 975)
In short: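 LYMP2-023 human lymphoblastoid cells, 2500/well, preincubated 5 hr at 37 C, then compound-treated 24 hr at 37 C in complete medium. CellTiter-Glo luminescence (ATP) after 30 min at room temperature; AC50 from Hill-equation fits; tetraoctylammonium bromide positive control.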

[16] = Cell Viability - LYMP2-025 (AID 976);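 also: series mostly up to about 92 µM; plate controls were DMSO only for no effect and tetraoctylammonium bromide control for full effect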
In short: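 Human lymphoblastoid LYMP2-025 cells, 2500/well, exposed 24 h at 37 C in complete medium in 1536-well qHTS. Viability as cellular ATP by CellTiter-Glo luminescence; AC50 from Hill fits of concentration-response data.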

[17] = Cell Viability - LYMP2-002 (AID 977);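 also: series mostly up to about 92 µM; compound exposure lasted 24 h at 37 °C; plate controls were DMSO only for no effect and 92 µM tetraoctylammonium bromide for full effect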
In short: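 Cytotoxicity is scored as concentration-dependent loss of cellular ATP in a human lymphoblastoid line after 24 hr compound treatment at 37 C. AC50 is obtained by modelling concentration-response data with the Hill equation.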

[18] = qHTS assay for small molecule antagonists of the retinoid-related orphan receptor gamma (ROR-gamma) signaling pathway - cell viability counter screen (AID 720652; active = well fitted curve in the direction sought with a large enough effect in the repeat runs; an effect the other way counts as inactive or inconclusive;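 also: CHO reporter cells with doxycycline-induced ROR-gamma expression; series mostly up to about 92 µM; compound exposure lasted 16 hr before ATP read; % is scaled to controls: 0 for no effect and ±100 for the full control effect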)
In short: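 CHO cells carrying TET-inducible ROR and RORE-luciferase reporter, plated 5 hr, then dosed with compound plus doxycycline. After 16 hr at 37 C, viability read as intracellular ATP by CellTiter-Glo luminescence.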

[19] = qHTS assay for cell viability of HEK293 cells (AID 743288); settings: ATP luminescence (CellTiter-Glo), 18 h; max response: stronger effect = lower value; also: % is scaled to controls: 0 for no effect and ±100 for the full control effect; nearly all actives have a fitted effect of over 50% in size
In short: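 Parental HEK293 cells were seeded at 2,000 cells/well, rested at least 5 h at 37 C, then exposed to compounds in DMSO for 18 h at 37 C. Viability was read as ATP-dependent luciferase luminescence after 30 min at room temperature.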

[20] = qHTS assay for cell viability of the p53RE-bla HCT-116 cell line (AID 743292)
In short: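 Quantitative high-throughput format: compounds in DMSO were pinned onto p53RE-bla HCT-116 cells (4,000/well) and incubated 16 h at 37 C. Total intracellular ATP, read by CellTiter-Glo luminescence, reflects viable cell number.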

c1ccc2c(c1)-c1cccc3cccc-2c13
inactive: Potency [1] | outcome [2] | outcome [3] | outcome [4] | outcome [5] | outcome [6] | outcome [7] | outcome [8] | outcome [9] | outcome [10] | outcome [11] | outcome [12] | outcome [13] | outcome [14] | outcome [15] | outcome [16] | outcome [17] | outcome [18] | max response [19] -24.1% and 3.9% | outcome [20]

c1ccc(Nc2ccc3ccccc3c2)cc1
inactive: Potency [1] | outcome [2] | outcome [3] | outcome [4] | outcome [5] | outcome [6] | outcome [7] | outcome [8] | outcome [9] | outcome [10] | outcome [11] | outcome [12] | outcome [13] | outcome [14] | outcome [15] | outcome [16] | outcome [17] | outcome [18] | max response [19] -12% and -13.2% | outcome [20]

CC(=O)/C=C/c1ccccc1
inactive: Potency [1] | outcome [2] | outcome [3] | outcome [4] | outcome [5] | outcome [6] | outcome [7] | outcome [8] | outcome [9] | outcome [10] | outcome [11] | outcome [12] | outcome [13] | outcome [14] | outcome [15] | outcome [16] | outcome [17] | outcome [18] | max response [19] -4.92% | outcome [20]

Oc1ccccc1Cl
inactive: Potency [1] | outcome [2] | outcome [3] | outcome [4] | outcome [5] | outcome [6] | outcome [7] | outcome [8] | outcome [9] | outcome [10] | outcome [11] | outcome [12] | outcome [13] | outcome [14] | outcome [15] | outcome [16] | outcome [17] | outcome [18] | max response [19] -13.2% | outcome [20]

COC1=CC(=O)OC(CCc2ccc3c(c2)OCO3)C1 (stereo not given)
inactive: Potency [1] | outcome [2] | outcome [3] | outcome [4] | outcome [5] | outcome [6] | outcome [7] | outcome [8] | outcome [9] | outcome [10] | outcome [11] | outcome [12] | outcome [13] | outcome [14] | outcome [15] | outcome [16] | outcome [17] | outcome [18] | max response [19] -5.17% | outcome [20]

CCOC(=O)c1ccccc1N
inactive: Potency [1] | outcome [2] | outcome [3] | outcome [4] | outcome [5] | outcome [6] | outcome [7] | outcome [8] | outcome [9] | outcome [10] | outcome [11] | outcome [12] | outcome [13] | outcome [14] | outcome [15] | outcome [16] | outcome [17] | outcome [18] | max response [19] -8.89% | outcome [20]

CC(C)COC(=O)c1ccccc1C(=O)OCC(C)C
inactive: Potency [1] | outcome [2] | outcome [3] | outcome [4] | outcome [5] | outcome [6] | outcome [7] | outcome [8] | outcome [9] | outcome [10] | outcome [11] | outcome [12] | outcome [13] | outcome [14] | outcome [15] | outcome [16] | outcome [17] | outcome [18] | max response [19] 0.653% | outcome [20]
